Compound activity from PubChem BioAssay.
Only a selection was taken, and hits are over-represented in it overall.
FH mod – Identification of activators of human fumarate hydratase by quantitative high-throughput screening | 54,000 compounds, 0.22% hits | AID 1347055, 2019 | Potency, µM (doses to about 79.9 µM), for inactives: top-dose activity change, negative = inhibition, hits mostly inhibitors | FH coupled MDH/diaphorase resazurin fluorescence, 15 min | Fumarate hydratase, mitochondrial (Homo sapiens), P07954; active = well fitted inhibition curve with a large enough effect; also: the screen sought activators but most active calls are inhibition curves; nearly all actives have a fitted effect of over 45% in size
Target sequence (P07954 whole entry, looked up): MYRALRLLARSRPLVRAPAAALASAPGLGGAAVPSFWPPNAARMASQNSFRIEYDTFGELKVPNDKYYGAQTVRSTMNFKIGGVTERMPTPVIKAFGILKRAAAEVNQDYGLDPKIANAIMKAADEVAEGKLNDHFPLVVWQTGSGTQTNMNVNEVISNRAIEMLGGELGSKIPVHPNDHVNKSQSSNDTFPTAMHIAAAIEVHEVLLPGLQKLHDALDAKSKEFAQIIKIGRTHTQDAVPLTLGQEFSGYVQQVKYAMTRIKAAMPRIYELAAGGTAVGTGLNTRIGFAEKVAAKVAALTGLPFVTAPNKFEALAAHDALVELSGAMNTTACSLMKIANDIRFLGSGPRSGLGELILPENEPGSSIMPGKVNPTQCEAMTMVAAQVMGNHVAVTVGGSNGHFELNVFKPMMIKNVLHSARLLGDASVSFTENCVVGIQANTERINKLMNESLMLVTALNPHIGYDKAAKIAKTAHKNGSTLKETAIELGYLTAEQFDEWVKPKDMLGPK
The depositor's hits bear a star; ! = not confirmed by another sample; [ ] = remark or other dose. % is scaled to controls: 0 for no effect and ±100 for the full control effect; potency is read from the fitted curve at half-maximal effect.

SMILES	FH mod
Nc1ccc(Cl)cc1C(=O)c1ccccc1F	-12%[53.3 µM]
CCC(CC)(CNC(=O)CCCO)c1cccc(OC)c1	5%[53.3 µM]
C[C@H](CN1CCOCC1)C(C(=O)N1CCCC1)(c1ccccc1)c1ccccc1	-1%[162 µM]
CN(N=O)c1cc(O)ccc1O	2.2µM*
CCCN1CCO[C@@H]2c3cc(O)ccc3OC[C@H]21	4%[53.3 µM]
CCC1CN2CCc3cc(OC)c(OC)cc3C2CC1CC1=NCCc2cc(O)c(OC)cc21 (stereo unspecified)	1%[53.3 µM]
CCCN1CCc2cccc3c2[C@H]1Cc1ccc(O)c(O)c1-3	7.9µM*
N#C/C(=C/c1ccc(O)c(O)c1)C(N)=S	13µM*!
O=C1OC(c2ccc(O)c(S(=O)(=O)O)c2)(c2ccc(O)c(S(=O)(=O)O)c2)c2c(Br)c(Br)c(Br)c(Br)c21	28µM*
